# ± gives the standard deviation.
# Test system: MILI (PIWIL2) piRISC loaded with L1MC piRNA (26 nt)
# Assay: pre-steady-state target cleavage rate (min^-1); guide: L1MC piRNA 5'p-UAACUAAAUACUAUGCAAGCUGUAGG; MIWI and MILI are mouse PIWI proteins and EfPiwi is from a freshwater sponge; tags in brackets are library labels; higher = faster piRNA-guided slicing of the target
# Details: auxiliary factor: 500 nM mouse GTSF1
# Outline: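 Cleave-'n-Seq: a transcribed, DNA-blocked target RNA library (0.1 nM) was mixed with 1 nM active affinity-purified piRISC carrying one synthetic guide, with or without 500 nM GTSF1 partner protein, in HEPES–potassium acetate buffer at 33 °C for 0–8 or 0–960 min. Uncleaved targets were sequenced and normalised to depth and to weakly complementary targets. Three trials were pooled, and k3 was capped at 0.0001 min^-1. The pre-steady-state cleavage rate came from a burst-and-steady-state fit.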
row,Sequence,pre-steady-state target cleavage rate
1,UCCUGCAACAGCUUGCUUAGUAUUUAGUUA,0.293 ± 0.016
2,UCCUGGAUGUCGAUGCAUAGUACUUAGUUA,0.025 ± 0.0066
3,UCCUGGAUCAGCUUGUCAUAGUAUUUAGUUA,0.21 ± 0.019
4,UCCUGGUUCAGCUUGCUUAGUAUUUAGUUA,0.199 ± 0.017
5,UCCUCCUACAUCUUGCAUAGUAUUUAGUUA,0.277 ± 0.02
6,UCCUGCUACAGCUGGCAUAGUAUUUAGUUA,0.293 ± 0.019
7,UCCUGCAACAGCUUGCAUUGUAUUUAGUUA,0.262 ± 0.018
8,UCCUGCACAGCUUGCAUAGUAUUUAGUUA,0.317 ± 0.018
9,UCCUGGAUCAGCUAGCAUAGUAUUAAGUUA,0.247 ± 0.019
10,UCCUGGAAGAGCUUGCAUAGUAUUUAGUUA,0.223 ± 0.014
11,UCCUCCUACAGCAUGGAUAGUAUUUAGUUA,0.269 ± 0.014
12,UCCUGGAACAGCAUGCAUAGUAAUUAGUUA,0.225 ± 0.017
13,UCCUGGAUCAGCUACCAUAGUAUUUAGUUA,0.145 ± 0.014
14,UCCUGGAACUGCUUGCAUAGUAAUUAGUUA,0.159 ± 0.012
15,UCCUCCUACAGCUUGCAAAGUUUUUAGUUA,0.0169 ± 0.0064
16,UCCUGGAUCAGCUUGCAUAGUUUUUAGUUA,0.0479 ± 0.0086
17,UCCUGGUUCAGGUUGCAUAGUAUUUAGUUA,0.21 ± 0.023
18,UCCUCCUACAGCUUGCAUUGUUUUUAGUUA,0.0161 ± 0.0055
19,UCCUGGAACAGGUUGCAUAGAAUUUAGUUA,0.0524 ± 0.011
20,UCCUGCAUACAGCUUGCAUAGUAUUUAGUUA,0.554 ± 0.047

row,Sequence,pre-steady-state target cleavage rate
1,UCCUCCUACAGCUUGCAUAGUAUAAUGUUA,0.158 ± 0.026
2,UCCUGGUACAACUUGCAUAGUAUUUAGUUA,0.273 ± 0.023
3,UCCUGGUACAGCUCGCAUAGUAUUUAGUUA,0.262 ± 0.023
4,UCCUGGAUGUCGAUGUAUAGUAUUUAGUUA,0.0919 ± 0.011
5,UCCUGGAUGUCGAUGCAUAGUAUUUAAGUUA,0.145 ± 0.019
6,UCCUGGAUCAGCAUGCAUUGUAUUUAGUUA,0.15 ± 0.014
7,UCCUGCUACAGCUAGCAUUGUAUUUAGUUA,0.225 ± 0.019
8,UCCUGCUUCAGCUUGCAUAGUAAUUAGUUA,0.253 ± 0.022
9,UCCUGGUACUGCUUGCAUAGUAAUUAGUUA,0.169 ± 0.031
10,UCCUGGAUCAGUUUGCAUAGUAUUUAGUUA,0.24 ± 0.02
11,UCCUGGUACAGCUUGCAUAGUACUUUAGUUA,0.147 ± 0.024
12,UCCUCCUACAGCUUGCAUAGUAUUUAGUUUA,0.333 ± 0.019
13,UCCUGGAUGUGCUUGCAUAGUACUUAGUUA,0.105 ± 0.022
14,UCCUGGAUGAGCUUUCAUAGUAUUUAGUUA,0.15 ± 0.018
15,UCCUGGAUGAGCUUGCAUAGUAUUUAGAUA,0.135 ± 0.031
16,UCCUGGUUGUGCUUGCAUAGUAUUUAGUAA,0.0938 ± 0.02
17,UCCUCCUACUGCUUGCAUAGUAUAUAGUUA,0.179 ± 0.021
18,UCCUGCUACAGCUUGGAUAGUAUAUAGUUA,0.222 ± 0.026
19,UCCUGGAUGAGCUGGCAUAGUAUUUAGUUA,0.185 ± 0.016
20,UCCUGCUAGAGCUUGGAUAGUAUUUAGUUA,0.178 ± 0.014

# Same assay, conditions: auxiliary factor: none (no GTSF1)
row,Sequence,pre-steady-state target cleavage rate
1,UCCUGCAACAGCUUGCUUAGUAUUUAGUUA,0.00661 ± 0.0026
2,UCCUGGAUGUCGAUGCAUAGUACUUAGUUA,0.0058 ± 0.0019
3,UCCUGGAUCAGCUUGUCAUAGUAUUUAGUUA,0.00334 ± 0.0027
4,UCCUGGUUCAGCUUGCUUAGUAUUUAGUUA,0.0104 ± 0.003
5,UCCUCCUACAUCUUGCAUAGUAUUUAGUUA,0.00791 ± 0.0022
6,UCCUGCUACAGCUGGCAUAGUAUUUAGUUA,0.00759 ± 0.0024
7,UCCUGCAACAGCUUGCAUUGUAUUUAGUUA,0.0076 ± 0.0027
8,UCCUGCACAGCUUGCAUAGUAUUUAGUUA,0.00995 ± 0.0028
9,UCCUGGAUCAGCUAGCAUAGUAUUAAGUUA,0.00556 ± 0.0019
10,UCCUGGAAGAGCUUGCAUAGUAUUUAGUUA,0.0115 ± 0.0029
11,UCCUCCUACAGCAUGGAUAGUAUUUAGUUA,0.00942 ± 0.0022
12,UCCUGGAACAGCAUGCAUAGUAAUUAGUUA,0.00873 ± 0.0024
13,UCCUGGAUCAGCUACCAUAGUAUUUAGUUA,0.00343 ± 0.0016
14,UCCUGGAACUGCUUGCAUAGUAAUUAGUUA,0.00625 ± 0.0021
15,UCCUCCUACAGCUUGCAAAGUUUUUAGUUA,0.00334 ± 0.0023
16,UCCUGGAUCAGCUUGCAUAGUUUUUAGUUA,0.00873 ± 0.0021
17,UCCUGGUUCAGGUUGCAUAGUAUUUAGUUA,0.0182 ± 0.005
18,UCCUCCUACAGCUUGCAUUGUUUUUAGUUA,0.0039 ± 0.002
19,UCCUGGAACAGGUUGCAUAGAAUUUAGUUA,0.0038 ± 0.002
20,UCCUGCAUACAGCUUGCAUAGUAUUUAGUUA,0.0104 ± 0.0034

row,Sequence,pre-steady-state target cleavage rate
1,UCCUCCUACAGCUUGCAUAGUAUAAUGUUA,0.00294 ± 0.0027
2,UCCUGGUACAACUUGCAUAGUAUUUAGUUA,0.012 ± 0.0031
3,UCCUGGUACAGCUCGCAUAGUAUUUAGUUA,0.0138 ± 0.0045
4,UCCUGGAUGUCGAUGUAUAGUAUUUAGUUA,0.0069 ± 0.002
5,UCCUGGAUGUCGAUGCAUAGUAUUUAAGUUA,0.00656 ± 0.0024
6,UCCUGGAUCAGCAUGCAUUGUAUUUAGUUA,0.00792 ± 0.0027
7,UCCUGCUACAGCUAGCAUUGUAUUUAGUUA,0.007 ± 0.0024
8,UCCUGCUUCAGCUUGCAUAGUAAUUAGUUA,0.00622 ± 0.0021
9,UCCUGGUACUGCUUGCAUAGUAAUUAGUUA,0.00575 ± 0.0025
10,UCCUGGAUCAGUUUGCAUAGUAUUUAGUUA,0.0104 ± 0.0027
11,UCCUGGUACAGCUUGCAUAGUACUUUAGUUA,0.00705 ± 0.0032
12,UCCUCCUACAGCUUGCAUAGUAUUUAGUUUA,0.0143 ± 0.0034
13,UCCUGGAUGUGCUUGCAUAGUACUUAGUUA,0.00413 ± 0.0024
14,UCCUGGAUGAGCUUUCAUAGUAUUUAGUUA,0.00493 ± 0.0026
15,UCCUGGAUGAGCUUGCAUAGUAUUUAGAUA,0.00291 ± 0.0024
16,UCCUGGUUGUGCUUGCAUAGUAUUUAGUAA,0.00427 ± 0.0031
17,UCCUCCUACUGCUUGCAUAGUAUAUAGUUA,0.00372 ± 0.0022
18,UCCUGCUACAGCUUGGAUAGUAUAUAGUUA,0.00442 ± 0.0023
19,UCCUGGAUGAGCUGGCAUAGUAUUUAGUUA,0.0101 ± 0.0034
20,UCCUGCUAGAGCUUGGAUAGUAUUUAGUUA,0.0074 ± 0.0021

# Source: the supplement of paper PMC10338343
